# Shown are actives, neighbours in structure and some others; about 3.5% of the full set was active somewhere.
# TEAD-YAP block: TEAD-YAP interaction inhibition; HEK-TIYL cells, TEAD-Gal4/YAP UAS-luciferase luminescence; inhibition, % at 9.12 µM; 640,000 compounds, 1.4% hits; AID 1259422; in the data active means inhibition above about 32%;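 further: 0% = median of test compound wells and 100% = reference inhibitor wells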
# GPR151 ag: human GPR151 activation; PathHunter beta-arrestin GPR151 cells, luminescence; activation, % at 11.2 µM; 650,000 compounds, 1% hits; in the data active means activation above about 4.9%;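 further: 0% = median of compound wells and 100% = cells with positive control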
# Target sequence (Q8TDV0 whole entry, looked up): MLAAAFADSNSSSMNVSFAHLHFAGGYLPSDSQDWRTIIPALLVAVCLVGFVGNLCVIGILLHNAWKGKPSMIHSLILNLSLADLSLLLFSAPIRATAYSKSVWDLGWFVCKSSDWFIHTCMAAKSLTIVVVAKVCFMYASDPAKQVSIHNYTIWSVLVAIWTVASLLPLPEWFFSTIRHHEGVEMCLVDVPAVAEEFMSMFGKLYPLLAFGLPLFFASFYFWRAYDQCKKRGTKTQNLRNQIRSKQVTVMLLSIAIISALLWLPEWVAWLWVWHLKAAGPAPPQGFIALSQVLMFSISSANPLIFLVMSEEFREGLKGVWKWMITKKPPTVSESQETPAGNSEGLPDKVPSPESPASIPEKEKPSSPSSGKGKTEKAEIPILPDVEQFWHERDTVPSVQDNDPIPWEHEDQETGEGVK
# MITF primary: inhibitors of human MITF | O75030 | 650,000 compounds, 0.91% hits | AlphaScreen MITF homodimerization, bead proximity signal | inhibition, % at 2.6 µM; in the data active means inhibition above about 50%;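 further: 0% = vehicle wells with protein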
# FBW7 act: human FBW7 E3 ligase activation, primary screen | Q969H0 | AlphaScreen FBW7–phospho-cyclin E peptide binding, activator screen | normalized activity (activation), % at 26.1 µM | 650,000 compounds, 0.13% hits; in the data active means normalized activity above about 1.9%;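 further: purified mutant Fbw7 with reduced substrate affinity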
# An asterisk follows results filed as active.
SMILES,TEAD-YAP block,GPR151 ag,MITF primary,FBW7 act
c1nc(NCCN2CCOCC2)c2c3c(sc2n1)CCCC3,-5.9,0.9,-3.6,-0.2
CCC12CN3CC(CC)(CN(C1)C3c1cccs1)C2=O (stereo unspecified),-13.0,1.5,5.9,0.3
CCN(C1=C(N2CCCC2)C(=O)c2ccccc2C1=O)c1ccccc1,0.0,-0.8,69.3*,-1.0
COc1ccccc1CNc1nc(C)nc2sc(C)cc12,48.2*,2.1,0.8,0.4
CC(=O)NS(=O)(=O)c1ccc(NC(=O)c2c(-c3ccccc3Cl)noc2C)cc1,-10.3,1.1,12.7,1.9*
Cc1ccc2nc(-c3cc4ccccc4oc3=N)[nH]c2c1,93.3*,-7.3,-28.2,0.0
COc1ccccc1NC(=S)N(CCc1ccccc1)Cc1ccccc1,-7.3,-0.2,4.0,-0.2
O=C(O)COc1ccc(NS(=O)(=O)c2ccc([N+](=O)[O-])cc2)cc1,3.1,-0.8,11.7,-0.1
CC1CC(=O)Nc2ccccc2S1(=O)=O (stereo unspecified),-3.4,1.4,-3.5,-0.2
Cc1ccc(/C=N/NC(=O)C2CC2c2ccccc2)cc1 (stereo unspecified),1.0,0.1,-0.3,0.0
Cc1cccc2cc(C#N)c(SCC(=O)N3CC(=O)Nc4ccccc43)nc12,52.9*,4.7,4.8,-0.1
CN(C)/C=C/C=C1\CCC/C(=C\N(C)C)C1=O,-14.3,0.5,52.5*,-1.2
Fc1ccccc1OCCCn1cnc2ccccc21,-18.0,-0.4,5.4,0.1
Cc1cccc(C)c1NC(=O)C(c1ccccc1)N(Cc1ccccc1)C(=O)CC1NC(=O)NC1=O (stereo unspecified),-8.4,-1.1,8.3,0.2
Cc1cc(C)nc(SCC(=O)Nc2sc3c(c2C(N)=O)CCCCCC3)n1,3.1,-1.8,11.6,0.1
OCCNc1nc(Nc2ccncn2)nc2c1ncn2-c1ccsc1,36.0*,0.9,-2.8,0.0
CC(=O)N(C)C1=C(N2CCCC2)C(=O)c2ccccc2C1=O,94.0*,-4.4,-9.0,-0.2
CCCCOC(=O)CSC1=C(C#N)C(c2ccccc2)CC(=O)N1 (stereo unspecified),44.6*,1.6,13.0,0.0
Cc1cc(C(=O)CSc2ncnc3sc4c(c23)CCCC4)c(C)n1CC1CCCO1 (stereo unspecified),-3.8,0.5,-11.8,-0.4
O=C(O)CC(Br)C(=O)c1cccs1 (stereo unspecified),2.7,0.4,7.9,0.1
CCc1ccc(OCCn2ccnc2)cc1,-1.9,-0.2,30.5,0.0
O=C(CCc1nc2ccccc2[nH]c1=O)OCc1ccc(F)cc1,2.5,0.7,1.9,0.0
COc1ccc(N2CCN(c3ncnc4sc(C(=O)NC5CCCC(C)C5C)c(C)c34)CC2)cc1 (stereo unspecified),0.5,-1.4,15.8,0.2
CCCCOC(=O)CSC1=C(C#N)C(c2ccc(Cl)cc2)CC(=O)N1 (stereo unspecified),1.9,-0.8,6.0,0.0
CCc1nnc(NC(=O)c2cc(OC)c(OC)cc2[N+](=O)[O-])s1,8.9,-1.8,19.5,0.0
SMILES,TEAD-YAP block,GPR151 ag,MITF primary,FBW7 act
CCOc1cc(/C=C2\C(=O)ON=C2c2ccccc2)ccc1OC,-10.1,-1.1,57.7*,-0.1
COc1cc2c(=O)n(Cc3ccccc3)c(=O)n(CC(=O)c3ccccc3)c2cc1OC,7.3,0.5,-9.8,0.1
COCCCNC(=O)/C(C#N)=C/c1cn(Cc2cccc(F)c2)c2ccccc12,34.6*,0.0,13.2,-0.3
O=C1CCCN1CCCNc1nc(N2CCN(c3ccccn3)CC2)nc2c1ncn2CCN1CCCC1=O,-0.2,-0.9,8.2,0.1
Cc1nc2cc(-c3ccccc3)nn2c(C)c1CCC(=O)O,51.2*,-5.2,6.2,0.0
Cc1nc2cc(-c3ccc(Cl)cc3)nn2c(C)c1CCC(=O)O,43.9*,0.9,12.6,0.0
Cc1nccn1CC(O)COc1ccc(Cl)cc1Cl (stereo unspecified),11.0,-1.3,10.9,0.7
CCOc1ccc(NC(=O)COc2c(C)cccc2C)cc1,31.4,0.1,-23.2,0.0
NC(=O)CSc1nc2ncnc(N)c2[nH]1,-4.3,0.6,17.6,-0.1
Cn1cc(-c2ccc(Nc3ncc4ccc(-c5cnn(CCN6CCOCC6)c5)cc4n3)cc2)cn1,50.8*,0.3,3.0,-0.2
CCCOc1ccc(C(=O)NNC(=O)c2cc3cc(Br)ccc3oc2=O)cc1,5.3,-1.0,-1.2,-0.1
O=C(CN1CCC(c2ccncc2)CC1)Nc1ccc(N2CCCCC2)cc1,5.6,-0.3,7.7,0.0
NC(=O)c1c(NC(=O)CN(C(=O)c2ccncc2)C2CCCC2)sc2c1CCCC2,-7.7,4.4,-5.0,0.1
Oc1ccccc1/C=N/N1CCN(Cc2ccc(Cl)cc2)CC1,2.5,4.3,0.2,-0.2
CN1/C(=C/c2cccc[n+]2C)C=Cc2ccccc21,71.4*,2.7,11.7,0.0
CC(C)CC(=O)Nc1ccnn1C1CCN(CC2=CC[C@H]3C[C@@H]2C3(C)C)CC1,3.6,-0.3,4.0,0.0
CCN(CC)c1ccc(/C=C/c2nc3ccccc3s2)cc1,63.6*,-1.0,-9.6,-0.5
COc1cccc(C(=O)/C=C\Nc2ccc(C)cc2)c1,59.5*,-6.7,-1.3,0.0
ClCc1nc2cc3ccccc3cc2[nH]1,40.3*,0.3,-2.9,-0.2
C/C(=N\NC(=O)C1COc2ccccc2O1)c1ccc(Br)cc1 (stereo unspecified),37.8*,-0.6,-1.4,0.6
O=C1ON=C(c2ccc(Cl)cc2)/C1=C\c1ccc2c(c1)OCO2,1.6,0.1,76.9*,0.0
CC(=O)NC(C(=O)OCc1cnc(-c2ccccc2)s1)C(C)C (stereo unspecified),58.8*,-6.8,4.2,0.1
Nc1ccc(Oc2ccc3c(c2)C(=O)N(CCO)C3=O)cc1,42.2*,-1.0,-1.4,-0.1
COc1cc(C(=O)NN=C(C2CC2)C2CC2)cc(OC)c1OC,58.8*,-0.6,-4.5,0.0
COc1cc(C(=O)N/N=C(\C)c2ccc(N)cc2)cc(OC)c1OC,49.1*,-0.3,-13.9,-0.1
COc1cccc2sc(N(C)c3ccccc3)nc12,46.8*,-2.1,-4.0,-0.1
C/C(CC(=O)Nc1ccc(I)cc1)=N\NC(=O)c1cccc(O)c1,12.3,0.5,-1.9,-0.1
CCCCN(CC)S(=O)(=O)c1cc(C(=O)Nc2ccc(Oc3ccccc3)cc2)ccc1F,59.9*,0.4,-3.6,-0.1
CN(C)CC(=O)Nc1cccc(CN(C(=O)c2nc3ccc(-c4cn[nH]c4)cc3s2)C2CC2)c1,-0.1,-0.2,-4.2,-0.7
O=C(N=c1sn2c(c1[N+](=O)[O-])CCCCC2)c1ccccc1,83.9*,-1.7,-1.7,-0.1

# Source: PubChem (The Scripps Research Institute Molecular Screening Center)
